Hits are enriched below; roughly 1.9% of the tested compounds scored in any of these assays.
NPSR antagonist – antagonists of human neuropeptide S receptor cAMP signaling; CHO-NPSR cells, cAMP TR-FRET, antagonist mode; actives 1% (n = 220,000); AID 1461; Potency, µM (titrated, usually from 38.3 µM), without a hit: at the highest dose activity change, negative = inhibition, most hits filed as inhibitors; Q6W5P4; note: % is set by controls: 0 for no effect and ±100 for the full control effect; nearly all actives have a fitted effect of over 50% in size
Target sequence (Q6W5P4 whole entry, looked up): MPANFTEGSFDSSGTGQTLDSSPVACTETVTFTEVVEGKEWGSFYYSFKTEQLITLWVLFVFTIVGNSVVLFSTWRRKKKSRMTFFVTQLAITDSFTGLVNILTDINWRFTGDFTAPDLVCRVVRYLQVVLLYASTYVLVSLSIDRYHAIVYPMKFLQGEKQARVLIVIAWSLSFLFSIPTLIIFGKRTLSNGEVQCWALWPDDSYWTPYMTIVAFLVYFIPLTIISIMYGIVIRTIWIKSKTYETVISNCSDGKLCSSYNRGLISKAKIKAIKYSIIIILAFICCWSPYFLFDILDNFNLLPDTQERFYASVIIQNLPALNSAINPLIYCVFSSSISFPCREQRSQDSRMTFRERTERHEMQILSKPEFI
IMPase Li inh – IMPase inhibition in cells with lithium potentiation. CHO-M1 cells, IP1 TR-FRET (IP-One), carbachol + lithium. Potency, µM (highest dose often 59.4 µM), inactives show top-dose activity, negative = IMPase inhibition, actives largely listed as inhibitors. actives 0.35% (n = 210,000). AID 1457;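 note: IP1 builds up when IMPase is blocked and the TR-FRET signal falls; plate controls were basal vehicle for no effect and high inhibitor control for full effect; nearly all actives have a fitted effect of over 50% in size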
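IP1 accumulation measured by competitive TR-FRET in lysed CHO-M1 cells after 30 min compound exposure at 37C, with a small lithium addition to potentiate weak responses. Hill-equation AC50 from ratio and donor-channel data.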
HTT cytoprotect – cytoprotection in Huntington HTT-Q103 PC12 cell model. Potency, µM (doses to about 56.4 µM), without a hit: cytoprotection (ATP increase), actives largely listed as activators. PC12 HTT-Q103 induced, cytoprotection, ATP luminescence, 40 h. actives 0.14% (n = 230,000); note: % of control where 0% means no effect; nearly all actives have a fitted effect of over 45% in size
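Cells were plated at 1500 per well in phenol red-free DMEM with 5% equine and 5% calf serum. Tebufenozide (100 nM final) and compounds were added, then ATPlite reagent, and luminescence was read.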
HttQ103 aggreg – reduces HttQ103-GFP aggregates in PC12 cells; PC12 HttQ103-GFP aggregates, Acumen cytometry, 40 h; Potency, µM (titrated, usually from 46.1 µM), for inactives: top-dose activity change, negative = inhibition, most hits filed as inhibitors; actives 1.1% (n = 220,000); AID 1688; note: % is set by controls: 0 for no effect and ±100 for the full control effect; nearly all actives have a fitted effect of over 60% in size
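Compounds (qHTS titration) were added to PC12 cells expressing an ecdysone-driven HTT exon 1 Q103–GFP fusion after induction with 100 nM tebufenozide. Aggregate formation was measured as GFP objects in cell lysates.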
ERK EGF inh – blocks ERK signaling stimulated by EGF; actives 0.41% (n = 130,000); HEK293-V1b, EGF-stimulated phospho-ERK AlphaScreen; Potency, µM (doses to about 11.5 µM), without a hit: at the top dose activity change, negative = inhibition, hits mostly inhibitors; AID 1454;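 note: plate controls were stimulated vehicle wells for no effect and unstimulated vehicle basal for full effect; nearly all actives have a fitted effect of over 55% in size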
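Phospho-ERK1/2 measured by AlphaScreen (SureFire) after 5 min 25 nM EGF stimulation of V1b-expressing HEK293 cells preincubated 30 min at 37C with titrated compounds; data scaled to DMSO and EGF controls, Hill-fitted AC50.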
* hit, by the source's call; ? = inconclusive; nt = no result given; [ ] = remark or other dose. Calls come from the whole dose curve; as a rule, active = well fitted curve in the direction sought with a large enough effect; inconclusive = small, poorly fitted or top-dose-only effect, or another doubt; inactive = no such curve, though single readings can be large; an effect the other way counts as inactive or inconclusive. Potency is the fitted concentration of half-maximal effect.

SMILES	NPSR antagonist	IMPase Li inh	HTT cytoprotect	HttQ103 aggreg	ERK EGF inh
CCCN1C(=O)/C(=C/c2c(N3CCNC(=O)C3CC(=O)OCC)nc3c(C)cccn3c2=O)SC1=S (centres undefined)	13µM*	nt	-3%[10 µM]	-19%[9.22 µM]	-10%[57.5 µM]
CC1(C)CC[C@]2(C(=O)O)CC[C@@]3(C)C(=CCC4[C@@]5(C)CCC(O)[C@@](C)(CO)C5CC[C@@]43C)C2C1 (some centres undefined)	nt	1%	nt	nt	10%
CNCCCCCCCCSc1nc(C(C)C)ccc1C(=O)c1cccs1	nt	28%	-65%	nt	-9%
O=C(CCl)Nc1cn(-c2ccccc2)nc1-c1ccccc1	-19%	-5%	-192%	22µM*	1%
Cc1cc(=O)oc2cc(O)c(CN(C)CC(=O)O)cc12	nt	3%	11%[10 µM]	nt	nt
Cc1ccc(C(=O)C2=C(O)C(=O)N(c3ncccn3)C2c2ccc(F)cc2)o1 (centres undefined)	-54%	nt	16%[10 µM]	-17%[9.22 µM]	6%[57.5 µM]
CCOC(=O)CN1C(=O)N[C@@H](c2ccccc2)[C@H](C(=O)OC)[C@H]1C	nt	0%	-28%[10 µM]	nt	nt
COc1cccc(CNC(=O)c2cc3c(C)nc4ccccc4c3o2)c1	-15%[46.1 µM]	11%[38.3 µM]	-67%	10µM*	nt
COC(=O)N[C@@H](CCc1ccccc1)[C@]1(C(C)=O)CCCC1=O	nt	18%	-51%	nt	14%
Cn1c(N)c(C(=O)c2ccc(Cl)cc2)c(=O)n(C)c1=O	0%[46.1 µM]	nt	-1%[10 µM]	2.5µM*	nt
O=C(/C=C/c1ccco1)NC(=S)Nc1ccc(O)c(-c2nc3ccccc3s2)c1	1µM*	3%	-13%[10 µM]	23%	4%
Cc1ccc(S(=O)(=O)c2c(N)n(Cc3ccco3)c3nc4ccccc4nc23)cc1C	?	30%[38.3 µM]	-11%	13µM*	nt
CC(=O)c1sc(NC(=O)COc2ccc(C(C)C)c(C)c2)nc1C	?	11µM*	12%	11%	-7%
COc1ccc(NC(=S)NC(=O)/C=C/c2ccco2)cc1	-30%	10%	-3%	-8%	9%
COc1ccc(-c2nn(-c3ccccc3)cc2C(=O)NC(=S)NNC(=O)c2ccncc2)cc1	-41%	9%	17%	10µM*	5%[57.5 µM]
CC(C)(C)C1CCC(=NNc2nc3ccccc3[nH]2)CC1 (centres undefined)	9%	9%	?	-16%	3%
Cc1cc(C)c(OCC(=O)Nc2ccc3c(c2)OCO3)cc1C	-6%[46.1 µM]	10µM*	-2%[10 µM]	5%	nt
CCCCCC1OC1C/C=C\C/C=C\C/C=C\CCCC(=O)O (centres undefined)	nt	0%	-36%	nt	-11%
COc1cc(/C=C(/C(=O)c2cccs2)c2nc3ccccc3[nH]2)ccc1O	10µM*	32%[38.3 µM]	-2%	?	nt
Cc1ccccc1S(=O)(=O)Nc1nc2ccccc2nc1Cl	-49%	3.5µM*	-28%	-4%	29%
COC(=O)c1ccc2c(c1)C(C)(C)C(/C=C/c1ccc(O)cc1)=[N+]2C	?	54%[38.3 µM]	-62%[10 µM]	-24%[9.22 µM]	nt
Cc1ccc(Nc2c(-c3ccccc3O)nc3cnccn23)cc1	-27%	17%	-25%	-9%	25µM*
O=[N+]([O-])c1cccc(CSc2ncnc3ccccc23)c1	-31%	29%	2.2µM*	15%	3%
CCOC(=O)/C(=C\c1cccnc1)C(=O)c1cc(C(C)=O)c(Nc2ccccc2)s1	3.2µM*	43%[38.3 µM]	-35%	?	nt
Cc1ccccc1Nc1scc(-c2ccc(Cl)cc2)[n+]1-c1ccccc1C	7.9µM*	11%	-14%	-11%	?
O=Cc1c2[nH]c3ccccc3c2cc2[nH]c3ccccc3c12	nt	-22%	-58%	nt	-15%
CCOC(=O)c1nc(-c2ccc(OC)c(OC)c2)no1	9%	6%	-77%[10 µM]	0.63µM*	0%
CC1=NC(C)(C)Cc2cc(C)c(C)cc21	-13%	6%	6%[10 µM]	4%[9.22 µM]	-4%
COc1ccc2[nH]c(=O)c(CN(C)C(=O)c3ccncc3)cc2c1	2%[46.1 µM]	20%[38.3 µM]	-3%[0.074 µM]	-15%	nt
COC1=C[C@@H](C)C2CC3OC(=O)C[C@H]4C(C)=C(OC)C(=O)C([C@@]2(C)C1=O)[C@@]34C (some centres undefined)	nt	11%	21%	nt	-4%

Bioassay records from PubChem BioAssay.
